Results filed as inconclusive are left out. The source made the active and inactive calls. Rule for the calls: active = hit-call score of the fitted dose curve at least 0.9, where 1 is the maximum; inconclusive = response in the unintended direction; inactive = score below 0.9.
Assays:
[1] = biological target: Estrogen receptor beta (Homo sapiens) (UniProt Q92731); assay: OT_ER_ERbERb_0480: Odyssey Thera (OT) 8-hour HEK293T Protein-Complementation Assay for Estrogen Receptor-beta/-beta Homodimer (AID 2283357);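 note: active means signal gain over DMSO baseline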
In short: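 Readout: increase in mean fluorescence intensity (nucleus for agonists; nucleus plus cytoplasm for antagonists) relative to DMSO, from a reporter-fragment complementation of human ER-beta LBD homodimer in HEK293T cells dosed 8 hours.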

PGR (gene 5241) = PGR (gene 5241) (UniProt P06401); assay: NVS_NR_hPR: NovaScreen (NVS) Nuclear Receptor Binding Assay for human Progestron Receptor (PR) (AID 2283360);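 note: active means loss of bound radioligand signal versus DMSO baseline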
In short: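 T47D-derived receptor preparation, cell-free, with tritiated or iodinated radioligand displacement measured by scintillation 18 h post-dosing. Single 25 uM duplicate screen, then concentration series; signal loss relative to DMSO.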

[2] = biological target: Glucocorticoid receptor (Homo sapiens) (UniProt P04150); assay: NVS_NR_hGR: NovaScreen (NVS) Nuclear Receptor Binding Assay for human Glucocorticoid Receptor (GR) (AID 2283363);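 for AC50: activity is loss of specific radioligand binding signal relative to DMSO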
In short: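 Cell-free radioligand binding with extracted receptor protein, read by filter-based scintillation counting 16 hours after dosing. Loss of specific signal versus DMSO baseline was scored. Primary screen ran in duplicate at 25 uM; actives were followed up in concentration series.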

[3] = biological target: guinea pig Sigma Receptor, Non-selective Binding, SIGMAR1 (gene 100135589) (UniProt Q60492); assay: NVS_OR_gSIGMA_NonSelective: NovaScreen (NVS) Nuclear Receptor Binding Assay for guinea pig Sigma Receptor, Non-selective Binding (AID 2283367)
In short: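 Guinea pig brain membranes, cell-free radioligand binding; read 1 h after dosing by filter-based scintillation counting. Loss of signal vs DMSO baseline taken as displacement. Primary screen single concentration 25 uM in duplicate; actives retested in concentration series.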

[4] = biological target: human Adenosine Transporter (Adot), SLC29A1 (gene 2030) (UniProt Q99808); assay: NVS_TR_hAdoT: NovaScreen (NVS) Transporter Assay for human Adenosine Transporter (Adot) (AID 2283368)
In short: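 U937-derived membranes, cell-free radioligand binding, filter scintillation 1 h after dosing. 25 uM duplicate screen; hits (e.g. 30% inhibition) run in concentration-response up to 50 uM; loss of signal versus DMSO.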

[5] = test system: guinea pig Dopamine Transporter (DAT), gene 100714898; assay: NVS_TR_gDAT: NovaScreen (NVS) Transporter Assay for guinea pig Dopamine Transporter (DAT) (AID 2283369);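 note: active compounds lower bound radioligand signal relative to DMSO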
In short: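 Radioligand displacement on membranes from guinea pig striatum, 2 h exposure, bound label counted by filtration and scintillation. Tested at 25 uM in duplicate, then actives in concentration series to 50 uM; DMSO as negative control.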

[6] = biological target: Peroxisome proliferator-activated receptor gamma (Homo sapiens) (UniProt P37231); assay: NVS_NR_hPPARg: NovaScreen (NVS) Nuclear Receptor Binding Assay for human Peroxisome Proliferator-activated Receptor gamma (PPARg) (AID 2283370)
In short: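 Fluorescence polarization readout of ligand binding to extracted human PPARg, measured at 2 h. Duplicate single-point screen at 25 uM, then concentration-series retesting; activity defined as signal loss versus DMSO.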

[7] = biological target: Retinoic acid receptor alpha (Homo sapiens) (UniProt P10276); assay: NVS_NR_hRAR_Antagonist: NovaScreen (NVS) Nuclear Receptor Binding Assay for human Retinoic Acid Alpha Receptor Antagonism (RAR) (AID 2283358)
In short: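 Cell-free TR-FRET binding assay on extracted receptor protein, run in antagonist mode; signal read 2 hours after chemical dosing. Loss of signal was fitted relative to DMSO baseline. Screened at 25 uM in duplicate, actives followed up in concentration series.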

[8] = biological target: human Thyroid Receptor Alpha (TRa), THRA (gene 7067) (UniProt P10827); assay: NVS_NR_hTRa_Antagonist: NovaScreen (NVS) Nuclear Receptor Binding Assay for human Thyroid Receptor Alpha Antagonism (TRa) (AID 2283362);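 note: activity is loss of signal relative to DMSO baseline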
In short: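 Actives from a duplicate 25 uM single-point screen were retested in concentration series. The cell-free antagonist-format binding assay was read by AlphaLISA chemiluminescence at 1 h, scored as signal loss relative to DMSO.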

[9] = biological target: Nuclear receptor subfamily 1 group I member 2 (Homo sapiens) (UniProt O75469); assay: NVS_NR_hPXR: NovaScreen (NVS) Nuclear Receptor Binding Assay for human Pregnane X Receptor (PXR) (AID 2283365);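 note: a drop in FRET signal versus DMSO baseline means the compound binds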
In short: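 Human PXR binding measured by TR-FRET in a cell-free format, 2 h exposure. Single-concentration duplicates at 25 uM preceded concentration-response retests of actives; endpoint fitted positively relative to DMSO, loss of signal indicating binding.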

Sequence of PGR (gene 5241) (P06401 whole entry, looked up): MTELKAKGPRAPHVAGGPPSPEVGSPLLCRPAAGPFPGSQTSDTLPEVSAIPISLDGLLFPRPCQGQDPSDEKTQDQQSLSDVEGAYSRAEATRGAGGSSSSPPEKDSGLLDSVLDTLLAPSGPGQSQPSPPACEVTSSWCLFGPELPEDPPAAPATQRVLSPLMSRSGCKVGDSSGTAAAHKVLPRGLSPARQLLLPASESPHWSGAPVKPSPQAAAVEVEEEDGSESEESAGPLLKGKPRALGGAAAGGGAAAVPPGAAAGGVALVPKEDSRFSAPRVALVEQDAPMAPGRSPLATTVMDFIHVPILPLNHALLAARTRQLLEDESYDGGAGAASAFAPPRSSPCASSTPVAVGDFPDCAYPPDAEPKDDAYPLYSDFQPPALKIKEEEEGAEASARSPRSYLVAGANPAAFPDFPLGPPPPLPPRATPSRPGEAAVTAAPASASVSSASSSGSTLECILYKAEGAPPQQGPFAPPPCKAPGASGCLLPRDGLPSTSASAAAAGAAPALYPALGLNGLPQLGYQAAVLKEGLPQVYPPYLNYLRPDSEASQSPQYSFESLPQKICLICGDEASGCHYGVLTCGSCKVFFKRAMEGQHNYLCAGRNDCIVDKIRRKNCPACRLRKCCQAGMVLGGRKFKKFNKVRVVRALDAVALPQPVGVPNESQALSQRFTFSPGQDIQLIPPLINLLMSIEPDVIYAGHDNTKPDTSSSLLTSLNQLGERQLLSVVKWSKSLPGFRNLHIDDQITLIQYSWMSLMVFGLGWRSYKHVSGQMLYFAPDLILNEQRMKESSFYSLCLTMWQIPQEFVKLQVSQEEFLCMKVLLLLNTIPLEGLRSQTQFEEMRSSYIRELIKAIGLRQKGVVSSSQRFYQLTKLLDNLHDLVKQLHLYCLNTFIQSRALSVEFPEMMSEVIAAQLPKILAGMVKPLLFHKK
Sequence of Peroxisome proliferator-activated receptor gamma (Homo sapiens) (P37231 whole entry, looked up): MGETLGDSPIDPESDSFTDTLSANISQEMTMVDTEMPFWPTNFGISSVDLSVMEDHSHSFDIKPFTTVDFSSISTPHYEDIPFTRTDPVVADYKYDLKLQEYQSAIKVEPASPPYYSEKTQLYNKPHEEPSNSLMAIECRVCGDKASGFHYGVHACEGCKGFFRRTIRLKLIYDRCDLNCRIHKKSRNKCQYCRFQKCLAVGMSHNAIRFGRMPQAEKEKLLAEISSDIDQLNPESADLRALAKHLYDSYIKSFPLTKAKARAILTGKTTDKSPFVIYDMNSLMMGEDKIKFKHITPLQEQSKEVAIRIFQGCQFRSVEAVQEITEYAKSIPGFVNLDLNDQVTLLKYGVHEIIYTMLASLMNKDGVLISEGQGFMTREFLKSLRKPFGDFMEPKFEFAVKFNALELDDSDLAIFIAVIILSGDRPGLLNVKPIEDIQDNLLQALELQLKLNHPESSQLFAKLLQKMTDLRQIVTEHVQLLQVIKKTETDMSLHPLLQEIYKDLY
Sequence of guinea pig Sigma Receptor, Non-selective Binding, SIGMAR1 (gene 100135589) (Q60492 whole entry, looked up): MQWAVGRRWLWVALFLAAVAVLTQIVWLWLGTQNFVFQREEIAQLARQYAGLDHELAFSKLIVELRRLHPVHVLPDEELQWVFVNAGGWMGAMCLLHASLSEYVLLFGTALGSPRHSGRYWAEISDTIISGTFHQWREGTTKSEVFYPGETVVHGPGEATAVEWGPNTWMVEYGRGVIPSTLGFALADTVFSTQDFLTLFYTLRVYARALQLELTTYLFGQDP
Sequence of Retinoic acid receptor alpha (Homo sapiens) (P10276 whole entry, looked up): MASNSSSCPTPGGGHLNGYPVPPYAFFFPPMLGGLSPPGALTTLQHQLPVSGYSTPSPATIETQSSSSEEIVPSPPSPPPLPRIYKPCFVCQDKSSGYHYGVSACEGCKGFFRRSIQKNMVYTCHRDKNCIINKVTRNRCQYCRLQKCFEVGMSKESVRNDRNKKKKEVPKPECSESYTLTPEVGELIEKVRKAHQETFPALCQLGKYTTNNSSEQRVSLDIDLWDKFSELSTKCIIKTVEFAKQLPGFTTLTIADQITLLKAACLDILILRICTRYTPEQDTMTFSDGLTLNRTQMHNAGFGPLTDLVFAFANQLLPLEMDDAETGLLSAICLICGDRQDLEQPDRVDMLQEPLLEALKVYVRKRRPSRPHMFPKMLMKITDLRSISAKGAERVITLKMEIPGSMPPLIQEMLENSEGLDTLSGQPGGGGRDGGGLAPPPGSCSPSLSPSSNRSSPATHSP
Sequence of human Thyroid Receptor Alpha (TRa), THRA (gene 7067) (P10827 whole entry, looked up): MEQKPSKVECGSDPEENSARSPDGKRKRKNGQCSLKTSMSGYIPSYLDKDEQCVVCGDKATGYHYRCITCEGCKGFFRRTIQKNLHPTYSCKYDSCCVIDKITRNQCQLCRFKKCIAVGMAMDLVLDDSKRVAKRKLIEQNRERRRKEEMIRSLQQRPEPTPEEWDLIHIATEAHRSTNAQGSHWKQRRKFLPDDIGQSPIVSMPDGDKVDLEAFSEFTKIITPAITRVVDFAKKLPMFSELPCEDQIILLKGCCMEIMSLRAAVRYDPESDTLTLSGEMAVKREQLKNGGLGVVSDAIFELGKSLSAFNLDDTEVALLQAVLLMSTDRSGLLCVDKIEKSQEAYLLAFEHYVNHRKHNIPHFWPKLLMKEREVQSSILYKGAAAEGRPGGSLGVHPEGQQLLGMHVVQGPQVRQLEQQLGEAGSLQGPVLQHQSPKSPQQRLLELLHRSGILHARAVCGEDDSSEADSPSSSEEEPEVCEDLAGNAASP
Sequence of Estrogen receptor beta (Homo sapiens) (Q92731 whole entry, looked up, the tested form may be a part): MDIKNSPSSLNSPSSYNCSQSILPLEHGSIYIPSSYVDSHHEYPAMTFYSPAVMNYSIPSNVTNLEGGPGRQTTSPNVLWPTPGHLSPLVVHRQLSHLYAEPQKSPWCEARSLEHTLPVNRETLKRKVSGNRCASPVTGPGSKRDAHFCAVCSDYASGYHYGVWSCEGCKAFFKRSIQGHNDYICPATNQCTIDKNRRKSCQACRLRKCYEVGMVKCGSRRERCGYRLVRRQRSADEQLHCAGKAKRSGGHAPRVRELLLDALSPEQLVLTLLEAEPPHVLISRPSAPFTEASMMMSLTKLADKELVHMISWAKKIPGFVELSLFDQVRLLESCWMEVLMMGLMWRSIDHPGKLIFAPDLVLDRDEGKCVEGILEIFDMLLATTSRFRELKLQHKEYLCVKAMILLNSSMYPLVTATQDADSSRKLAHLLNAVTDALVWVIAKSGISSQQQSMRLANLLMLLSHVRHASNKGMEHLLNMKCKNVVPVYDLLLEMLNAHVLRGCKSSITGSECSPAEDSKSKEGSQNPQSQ
Sequence of Glucocorticoid receptor (Homo sapiens) (P04150 whole entry, looked up): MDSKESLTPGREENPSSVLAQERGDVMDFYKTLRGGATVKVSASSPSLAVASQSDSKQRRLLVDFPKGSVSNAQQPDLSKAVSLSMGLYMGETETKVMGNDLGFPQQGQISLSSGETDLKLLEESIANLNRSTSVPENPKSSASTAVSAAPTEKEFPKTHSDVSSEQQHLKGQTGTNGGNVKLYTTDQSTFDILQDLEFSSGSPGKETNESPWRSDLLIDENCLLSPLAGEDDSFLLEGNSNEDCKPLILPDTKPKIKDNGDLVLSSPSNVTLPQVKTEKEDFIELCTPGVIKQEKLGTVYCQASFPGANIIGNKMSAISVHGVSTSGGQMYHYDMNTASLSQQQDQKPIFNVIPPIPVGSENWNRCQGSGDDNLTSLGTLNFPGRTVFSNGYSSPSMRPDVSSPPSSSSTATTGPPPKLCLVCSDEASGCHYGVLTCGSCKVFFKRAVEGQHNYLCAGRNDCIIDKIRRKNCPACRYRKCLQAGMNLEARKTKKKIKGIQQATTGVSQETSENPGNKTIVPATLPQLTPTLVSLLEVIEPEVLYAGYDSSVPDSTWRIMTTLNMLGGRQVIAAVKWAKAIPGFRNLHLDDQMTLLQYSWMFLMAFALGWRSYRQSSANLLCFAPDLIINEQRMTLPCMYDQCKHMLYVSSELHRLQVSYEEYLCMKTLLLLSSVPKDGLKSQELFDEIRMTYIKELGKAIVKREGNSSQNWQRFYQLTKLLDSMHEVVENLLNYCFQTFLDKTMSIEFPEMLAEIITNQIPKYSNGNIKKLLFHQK
Sequence of Nuclear receptor subfamily 1 group I member 2 (Homo sapiens) (O75469 whole entry, looked up): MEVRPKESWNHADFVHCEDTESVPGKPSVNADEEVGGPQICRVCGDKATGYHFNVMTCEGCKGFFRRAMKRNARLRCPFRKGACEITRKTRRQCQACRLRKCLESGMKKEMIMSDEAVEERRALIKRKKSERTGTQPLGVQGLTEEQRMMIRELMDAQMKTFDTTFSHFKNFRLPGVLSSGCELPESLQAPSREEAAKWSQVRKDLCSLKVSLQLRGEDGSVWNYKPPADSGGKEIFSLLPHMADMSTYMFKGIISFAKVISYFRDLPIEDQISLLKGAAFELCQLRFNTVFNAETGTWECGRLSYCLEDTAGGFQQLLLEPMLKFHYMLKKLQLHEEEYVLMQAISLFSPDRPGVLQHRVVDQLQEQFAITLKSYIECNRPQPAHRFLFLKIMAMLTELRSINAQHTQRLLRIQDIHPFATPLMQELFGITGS
Sequence of human Adenosine Transporter (Adot), SLC29A1 (gene 2030) (Q99808 whole entry, looked up): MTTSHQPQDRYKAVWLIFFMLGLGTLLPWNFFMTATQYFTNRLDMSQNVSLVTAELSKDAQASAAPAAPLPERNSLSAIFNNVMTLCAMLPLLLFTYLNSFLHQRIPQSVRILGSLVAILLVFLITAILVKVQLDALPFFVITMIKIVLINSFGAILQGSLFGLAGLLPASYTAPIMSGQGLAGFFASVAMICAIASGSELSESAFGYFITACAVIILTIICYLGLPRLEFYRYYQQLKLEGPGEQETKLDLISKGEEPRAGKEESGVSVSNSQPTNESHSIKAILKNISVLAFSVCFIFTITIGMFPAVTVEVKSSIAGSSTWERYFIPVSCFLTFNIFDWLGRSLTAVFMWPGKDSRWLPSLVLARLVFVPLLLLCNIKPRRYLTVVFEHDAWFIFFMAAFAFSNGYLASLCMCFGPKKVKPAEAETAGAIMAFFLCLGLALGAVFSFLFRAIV

Structure (SMILES): CCCOCC(=Nc1ccc(Cl)cc1C(F)(F)F)n1ccnc1
- outcome [1]: inactive
- outcome (PGR (gene 5241)): inactive
- AC50 [2]: 7.9 µM (active)
- AC50 [3]: 7.82 µM (active)
- AC50 [4]: 25 µM (active)
- outcome [5]: inactive
- AC50 [6]: 17.6 µM (active)

Structure (SMILES): CCCCSP(=O)(SCCCC)SCCCC
- outcome [1]: inactive

Structure (SMILES): COP(=O)(OC)C(O)C(Cl)(Cl)Cl (stereo not drawn)
- outcome [7]: inactive

Structure (SMILES): CCOP(=S)(OCC)Oc1ccc2c(C)c(Cl)c(=O)oc2c1
- AC50 (PGR (gene 5241)): 1.13 µM (active)

Structure (SMILES): CCc1cccc(C)c1N(C(=O)CCl)C(C)COC (stereo not drawn)
- outcome [1]: inactive
- outcome [7]: inactive
- outcome [3]: inactive
- outcome [6]: inactive

Structure (SMILES): CCc1cnc(C2=NC(C)(C(C)C)C(=O)N2)c(C(=O)O)c1 (stereo not drawn)
- AC50 [8]: 17.7 µM (active)

Structure (SMILES): O=C(O)c1cc(Oc2ccc(C(F)(F)F)cc2Cl)ccc1[N+](=O)[O-]
- outcome [1]: inactive
- AC50 [6]: 9.58 µM (active)

Structure (SMILES): CCOP(=S)(OCC)SCCSCC
- outcome [1]: inactive
- outcome [7]: inactive
- outcome [2]: inactive
- outcome [6]: inactive

Structure (SMILES): CSC1=N[C@@](C)(c2ccccc2)C(=O)N1Nc1ccccc1
- outcome [1]: inactive

Structure (SMILES): CCCCN(CC)c1c([N+](=O)[O-])cc(C(F)(F)F)cc1[N+](=O)[O-]
- outcome [1]: inactive
- outcome [7]: inactive
- outcome (PGR (gene 5241)): inactive
- outcome [8]: inactive
- outcome [2]: inactive
- outcome [6]: inactive

Structure (SMILES): CC(C1CC1)C(O)(Cn1cncn1)c1ccc(Cl)cc1 (stereo not drawn)
- AC50 [1]: 29.6 µM (active)
- outcome [7]: inactive
- outcome (PGR (gene 5241)): inactive
- outcome [8]: inactive
- outcome [9]: inactive

Structure (SMILES): CCOC(=O)CC(SP(=O)(OC)OC)C(=O)OCC (stereo not drawn)
- outcome [1]: inactive
- outcome [7]: inactive
- outcome (PGR (gene 5241)): inactive
- outcome [8]: inactive
- outcome [3]: inactive
- outcome [6]: inactive

Structure (SMILES): C[N+]1(C)CCCCC1
- outcome [1]: inactive

Structure (SMILES): CCC(CC)Nc1c([N+](=O)[O-])cc(C)c(C)c1[N+](=O)[O-]
- AC50 [1]: 12.6 µM (active)
- outcome (PGR (gene 5241)): inactive
- outcome [8]: inactive
- outcome [2]: inactive
- outcome [6]: inactive

Structure (SMILES): CCCSP(=O)(OCC)Oc1ccc(Br)cc1Cl (stereo not drawn)
- AC50 [1]: 29.8 µM (active)
- AC50 (PGR (gene 5241)): 25 µM (active)

Structure (SMILES): COc1cccc(C(=O)NN(C(=O)c2cc(C)cc(C)c2)C(C)(C)C)c1C
- outcome [1]: inactive
- outcome [7]: inactive

Structure (SMILES): CNC(=O)ON=C(C)SC
- outcome [1]: inactive
- outcome (PGR (gene 5241)): inactive
- outcome [2]: inactive

Structure (SMILES): CC1=NNC(=O)N(/N=C/c2cccnc2)C1
- outcome [1]: inactive
- outcome [7]: inactive

Structure (SMILES): C[Si](Cn1cncn1)(c1ccc(F)cc1)c1ccc(F)cc1
- outcome [1]: inactive
- outcome (PGR (gene 5241)): inactive

Structure (SMILES): CCC(=NOC/C=C/Cl)C1=C(O)CC(C2CCOCC2)CC1=O (stereo not drawn)
- outcome [1]: inactive
- outcome [6]: inactive

— PubChem BioAssay (EPA / NIEHS)
